# About 6,500 targets were measured; listed, in parts, are those with a hit and a random draw of the rest. About 2% of all pairs of compound and target were hits. Unmarked numbers belong to inactive results.
# Compound: COC(=O)C#Cc1ccccc1 [methyl 3-phenylpropiolate]
# Experiment: log2 ratio of iodoacetamide-alkyne labeling of the cysteine site, DMSO over compound (competition); higher = stronger covalent engagement of the cysteine by the compound, active = 1 or more
# Conditions: 500 µM; treatment time 1 h; system: HEK293T cell lysate
# Method in brief: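 HEK293T lysate at 2 mg/mL was treated with vehicle or electrophile (500 µM) for 1 h at ambient temperature, then labelled with iodoacetamide alkyne (1 h), clicked to sCIP-TMT reagents, pooled, digested with trypsin overnight at 37 °C, enriched on streptavidin and eluted with acid. Peptides were analysed by Orbitrap Eclipse LC-MS/MS with FAIMS and quantified in FragPipe, using duplicate channels and three replicates, with cysteines quantified in only one replicate excluded. The log2 competition ratio for each cysteine is the mean control-channel reporter intensity divided by the mean compound-channel reporter intensity.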
# Chain of UniProt Q14738 (Q14738 whole entry): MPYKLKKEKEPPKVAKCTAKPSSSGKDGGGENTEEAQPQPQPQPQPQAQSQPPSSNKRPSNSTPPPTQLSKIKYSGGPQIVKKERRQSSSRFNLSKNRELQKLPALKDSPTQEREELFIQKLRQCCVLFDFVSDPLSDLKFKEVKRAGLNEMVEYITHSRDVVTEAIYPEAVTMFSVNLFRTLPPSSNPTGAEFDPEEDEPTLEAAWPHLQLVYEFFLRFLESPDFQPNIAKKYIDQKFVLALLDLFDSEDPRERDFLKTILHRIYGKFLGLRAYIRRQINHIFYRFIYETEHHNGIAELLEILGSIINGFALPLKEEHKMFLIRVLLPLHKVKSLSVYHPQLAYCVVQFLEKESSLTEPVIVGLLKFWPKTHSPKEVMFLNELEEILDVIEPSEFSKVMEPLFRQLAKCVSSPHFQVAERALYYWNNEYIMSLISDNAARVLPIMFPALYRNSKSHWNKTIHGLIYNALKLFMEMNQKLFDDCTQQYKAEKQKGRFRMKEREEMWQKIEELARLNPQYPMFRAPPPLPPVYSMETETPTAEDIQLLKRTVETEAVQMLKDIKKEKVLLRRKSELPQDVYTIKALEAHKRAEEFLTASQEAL
# Chain of UniProt Q13526 (Q13526 whole entry, looked up): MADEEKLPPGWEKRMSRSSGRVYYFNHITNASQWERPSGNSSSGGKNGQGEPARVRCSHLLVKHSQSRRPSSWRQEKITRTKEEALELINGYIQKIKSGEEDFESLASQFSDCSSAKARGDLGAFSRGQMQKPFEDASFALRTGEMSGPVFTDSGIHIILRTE
# Chain of UniProt P62633 (P62633 whole entry, looked up): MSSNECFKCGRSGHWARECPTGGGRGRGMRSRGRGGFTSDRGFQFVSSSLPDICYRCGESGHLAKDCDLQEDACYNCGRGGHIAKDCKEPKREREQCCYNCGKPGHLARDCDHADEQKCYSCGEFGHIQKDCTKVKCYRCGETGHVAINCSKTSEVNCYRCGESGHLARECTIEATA
# Chain of UniProt Q07157 (Q07157 whole entry, looked up): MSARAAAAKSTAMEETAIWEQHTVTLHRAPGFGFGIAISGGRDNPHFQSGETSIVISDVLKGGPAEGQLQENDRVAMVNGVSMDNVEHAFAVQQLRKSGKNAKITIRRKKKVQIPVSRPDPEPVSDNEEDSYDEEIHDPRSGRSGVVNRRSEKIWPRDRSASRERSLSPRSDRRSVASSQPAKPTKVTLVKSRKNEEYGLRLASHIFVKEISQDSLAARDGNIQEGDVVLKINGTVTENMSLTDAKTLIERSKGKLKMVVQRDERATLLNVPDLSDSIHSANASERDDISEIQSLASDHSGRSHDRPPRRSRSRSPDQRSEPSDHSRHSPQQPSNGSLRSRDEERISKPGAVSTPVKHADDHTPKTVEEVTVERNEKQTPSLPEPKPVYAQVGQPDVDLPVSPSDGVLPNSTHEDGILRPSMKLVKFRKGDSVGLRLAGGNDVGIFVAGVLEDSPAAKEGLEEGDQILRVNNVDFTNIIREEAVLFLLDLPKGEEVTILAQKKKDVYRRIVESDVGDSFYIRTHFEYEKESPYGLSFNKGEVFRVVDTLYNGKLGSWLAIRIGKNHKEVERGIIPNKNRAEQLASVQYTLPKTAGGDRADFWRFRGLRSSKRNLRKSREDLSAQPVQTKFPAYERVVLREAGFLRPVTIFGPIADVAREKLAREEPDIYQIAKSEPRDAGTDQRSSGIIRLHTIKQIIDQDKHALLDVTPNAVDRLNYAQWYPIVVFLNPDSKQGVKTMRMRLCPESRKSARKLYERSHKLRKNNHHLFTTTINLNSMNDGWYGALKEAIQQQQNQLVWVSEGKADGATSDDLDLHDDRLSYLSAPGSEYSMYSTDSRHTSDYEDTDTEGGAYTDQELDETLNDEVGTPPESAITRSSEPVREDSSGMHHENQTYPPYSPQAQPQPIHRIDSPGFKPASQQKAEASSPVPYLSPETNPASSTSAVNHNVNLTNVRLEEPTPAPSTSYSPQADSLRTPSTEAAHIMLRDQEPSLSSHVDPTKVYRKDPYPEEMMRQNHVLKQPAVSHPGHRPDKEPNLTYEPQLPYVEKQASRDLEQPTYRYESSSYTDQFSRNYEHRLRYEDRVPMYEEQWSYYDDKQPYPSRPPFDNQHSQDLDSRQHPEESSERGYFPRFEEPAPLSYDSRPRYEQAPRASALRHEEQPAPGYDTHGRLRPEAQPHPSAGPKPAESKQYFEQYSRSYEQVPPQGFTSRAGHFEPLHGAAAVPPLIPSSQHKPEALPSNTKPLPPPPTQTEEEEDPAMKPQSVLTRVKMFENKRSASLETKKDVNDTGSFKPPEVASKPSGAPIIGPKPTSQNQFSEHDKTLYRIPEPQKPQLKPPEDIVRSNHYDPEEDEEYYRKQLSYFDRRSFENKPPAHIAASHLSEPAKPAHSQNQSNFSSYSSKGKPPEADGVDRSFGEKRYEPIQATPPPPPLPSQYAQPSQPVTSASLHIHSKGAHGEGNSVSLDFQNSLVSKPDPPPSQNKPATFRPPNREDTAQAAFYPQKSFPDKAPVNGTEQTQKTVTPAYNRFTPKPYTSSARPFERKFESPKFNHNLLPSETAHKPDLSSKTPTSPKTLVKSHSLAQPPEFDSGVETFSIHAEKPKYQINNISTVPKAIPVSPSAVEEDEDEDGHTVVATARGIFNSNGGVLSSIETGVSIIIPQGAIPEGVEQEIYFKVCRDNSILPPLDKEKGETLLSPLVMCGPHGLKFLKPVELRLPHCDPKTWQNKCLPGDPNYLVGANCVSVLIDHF
# Chain of UniProt Q12788 (Q12788 whole entry, looked up): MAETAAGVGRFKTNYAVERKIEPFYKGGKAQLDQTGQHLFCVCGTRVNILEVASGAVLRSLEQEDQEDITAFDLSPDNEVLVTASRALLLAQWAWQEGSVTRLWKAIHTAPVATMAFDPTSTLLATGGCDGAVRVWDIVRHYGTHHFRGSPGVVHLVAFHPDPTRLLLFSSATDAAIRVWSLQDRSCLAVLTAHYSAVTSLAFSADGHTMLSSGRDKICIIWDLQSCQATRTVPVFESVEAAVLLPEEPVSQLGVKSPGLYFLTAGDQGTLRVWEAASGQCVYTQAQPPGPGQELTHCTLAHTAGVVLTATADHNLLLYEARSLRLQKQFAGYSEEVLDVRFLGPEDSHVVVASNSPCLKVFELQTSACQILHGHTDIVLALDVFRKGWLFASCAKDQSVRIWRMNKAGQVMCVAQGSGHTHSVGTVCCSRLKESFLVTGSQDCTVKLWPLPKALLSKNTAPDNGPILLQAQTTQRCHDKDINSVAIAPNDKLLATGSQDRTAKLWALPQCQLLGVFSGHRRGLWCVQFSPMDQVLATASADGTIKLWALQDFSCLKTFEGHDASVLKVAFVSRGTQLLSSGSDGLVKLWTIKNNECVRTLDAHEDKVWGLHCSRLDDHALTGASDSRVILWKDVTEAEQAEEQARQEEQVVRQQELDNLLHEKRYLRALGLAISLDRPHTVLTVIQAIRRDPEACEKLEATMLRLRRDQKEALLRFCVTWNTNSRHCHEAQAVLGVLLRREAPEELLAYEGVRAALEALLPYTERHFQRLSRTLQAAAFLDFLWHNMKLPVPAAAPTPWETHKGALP
# Chain of UniProt Q08380 (Q08380 whole entry, looked up): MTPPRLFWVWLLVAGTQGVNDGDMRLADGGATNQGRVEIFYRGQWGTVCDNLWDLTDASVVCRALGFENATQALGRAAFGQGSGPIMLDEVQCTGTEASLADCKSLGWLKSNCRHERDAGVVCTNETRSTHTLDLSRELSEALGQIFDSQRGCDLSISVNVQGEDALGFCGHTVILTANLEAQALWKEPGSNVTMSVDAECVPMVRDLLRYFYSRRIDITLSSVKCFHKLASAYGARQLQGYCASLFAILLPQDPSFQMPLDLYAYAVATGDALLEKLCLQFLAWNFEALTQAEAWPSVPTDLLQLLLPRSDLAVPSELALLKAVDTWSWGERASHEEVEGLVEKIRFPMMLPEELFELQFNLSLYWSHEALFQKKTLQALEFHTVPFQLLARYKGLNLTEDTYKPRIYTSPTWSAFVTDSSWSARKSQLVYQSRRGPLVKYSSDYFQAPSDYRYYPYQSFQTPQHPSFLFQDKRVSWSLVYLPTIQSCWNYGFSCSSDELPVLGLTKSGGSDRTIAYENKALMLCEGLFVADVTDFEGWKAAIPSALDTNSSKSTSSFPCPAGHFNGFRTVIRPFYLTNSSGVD
# Chain of UniProt Q1KMD3 (Q1KMD3 whole entry, looked up): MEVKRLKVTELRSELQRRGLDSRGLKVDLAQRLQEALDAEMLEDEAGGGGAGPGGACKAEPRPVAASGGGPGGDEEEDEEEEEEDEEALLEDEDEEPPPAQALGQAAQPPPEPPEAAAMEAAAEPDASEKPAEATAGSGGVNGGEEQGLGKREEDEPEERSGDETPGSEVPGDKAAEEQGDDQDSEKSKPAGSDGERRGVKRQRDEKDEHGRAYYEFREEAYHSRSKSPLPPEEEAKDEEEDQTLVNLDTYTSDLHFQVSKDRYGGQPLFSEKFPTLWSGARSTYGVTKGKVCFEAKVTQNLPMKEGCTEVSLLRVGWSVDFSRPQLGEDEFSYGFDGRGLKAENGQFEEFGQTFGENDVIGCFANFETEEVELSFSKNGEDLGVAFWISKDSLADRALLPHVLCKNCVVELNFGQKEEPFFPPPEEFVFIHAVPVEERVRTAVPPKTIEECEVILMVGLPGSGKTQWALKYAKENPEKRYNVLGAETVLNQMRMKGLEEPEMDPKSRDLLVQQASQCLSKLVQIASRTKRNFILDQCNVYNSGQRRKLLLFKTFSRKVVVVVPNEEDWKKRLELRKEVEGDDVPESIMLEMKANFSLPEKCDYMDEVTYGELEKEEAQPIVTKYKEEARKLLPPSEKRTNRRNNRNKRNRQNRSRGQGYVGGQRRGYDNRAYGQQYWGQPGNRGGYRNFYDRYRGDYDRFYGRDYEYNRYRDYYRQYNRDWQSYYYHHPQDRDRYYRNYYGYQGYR
row,Target,log2 ratio of iodoacetamide-alkyne labeling
1,GABPB1 C331 (UniProt Q06547),0.198
2,GOLGA2 C794 (UniProt Q08379),1.07 (active)
3,CNBP C171 (UniProt P62633),-0.0616
4,CHAF1A C190 (UniProt Q13111),1.08 (active)
5,NUP98 C1027 (UniProt P52948),0.378
6,ACLY C20 (UniProt P53396),0.357
7,UniProt P60709_C217,0.0537
8,UniProt P62244_C72,0.177
9,TBL3 C696 (UniProt Q12788),0.373
10,GEMIN4 C382 (UniProt P57678),0.0965
11,GEN1 C668 (UniProt Q17RS7),0.0186
12,PMS2 C798 (UniProt P54278),-0.143
13,FHL1 C71 (UniProt Q13642),0.0627
14,ILK C422 (UniProt Q13418),0.358
15,SF3A3 C103 (UniProt Q12874),0.188
16,DST C7524 (UniProt Q03001),0.174
17,HNRNPU C450 (UniProt Q00839),0.018
18,FOXK1 C254 (UniProt P85037),1.18 (active)

row,Target,log2 ratio of iodoacetamide-alkyne labeling
1,KIF14 C442 (UniProt Q15058),0.0677
2,UniProt P55769_C30,-0.0266
3,LGALS3BP C496 (UniProt Q08380),1.72 (active)
4,BOP1 C373 (UniProt Q14137),0.0315
5,HMGCS1 C86 (UniProt Q01581),0.0742
6,R3HDM1 C304 (UniProt Q15032),0.1
7,UniProt Q02040_C542,0.763
8,PIN1 C57 (UniProt Q13526),-0.187
9,STX5 C68 (UniProt Q13190),0.4
10,SQSTM1 C113 (UniProt Q13501),1.2 (active)
11,UniProt P78527_C4061,0.465
12,NUP98 C1590 (UniProt P52948),0.601
13,SAFB C404 (UniProt Q15424),1.14 (active)
14,HNRNPUL2 C308 (UniProt Q1KMD3),0.826
15,PPP2R5D C17 (UniProt Q14738),0.818
16,UniProt P83731_C6,0.668
17,TJP1 C1727 (UniProt Q07157),0.0718
18,COASY C144 (UniProt Q13057),1.16 (active)

# — the supplement of paper PMC11006884
